These results are taken from PubChem BioAssay.

Assay [1] can be described thus: stimulators of nuclear beta-catenin in C2C12, primary screen, imaging, WNT3A-conditioned medium, mouse C2C12, NPC library (AID 1117326; in the data active = nuclear beta-catenin stimulation mostly above about 4.2%, no sharp cut-off; inactive = mostly below about 10%). The note with it: stronger effect = higher value.
A short description of assay [2]: stimulators of insulin release from INS-1E, primary screen, cell-based, 5 mM glucose, NPC library (AID 1117329;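 active = compound raises insulin release from rat beta cells at 5 mM glucose, no numeric limit stated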). The conditions noted are these: rat INS-1E insulin secretion, at 10 µM, stronger effect = higher value.
Assay [3] in a line: growth inhibition of GSK3B-pretreated HCT116 cells – cell-based, CellTiter-Glo, 0.2 to 20 µM (AID 1117336;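 active = compounds lowering colon cancer cell viability after pretreatment blocking the GSK3B kinase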). The conditions noted are these: HCT116 viability after GSK3B inhibitor, at 20 µM, stronger effect = higher value. For orientation: In ATP-based viability assays light output follows the ATP content of the culture.
Assay [4] can be described thus: inhibition of endothelial tube formation, primary screen, imaging, VEGF stimulated, CD31 staining, tube area, NPC library (AID 1117340;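 active = compound that reduces growth-factor-driven endothelial tube area in a mixed cell culture, no cutoff stated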). The note with it: VEGF-stimulated ADSC/ECFC co-culture, at 10 µM, stronger effect = higher value.
Assay [5] can be described thus: glucagon-like peptide 1 release enhancers, primary assay, NCI-H716 cell line, NPC library (AID 1117341;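 active = compound raises GLP1 secretion from the human gut endocrine cells, with no numeric limit stated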). The note with it: NCI-H716 cells, at 10 µM, stronger effect = higher value.
Assay [6] in a line: HCT116 colon cancer cell growth inhibition, primary screen, CellTiter-Glo luminescence, NPC library (AID 1117342;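 active = compounds that lower survival of HCT116 colon cancer cells in the luminescence readout, no numeric limit stated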). The note with it: at 20 µM (top of the series).
Assay [7] is described as follows: CellTiter-Glo luminescent readout of SW480 viability loss, NPC library primary (AID 1117343;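 active = compounds that lower viability of the colon cancer cells in the luminescence readout, with no numeric limit stated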). The note with it: CellTiter-Glo luminescence; at 20 µM (top of the series) unless noted.
Assay [8] in a line: decreased DLD-1 cellular survival, CellTiter-Glo luminescent readout, NPC compound collection, primary HTS (AID 1117346;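 active = compounds that lower survival of DLD-1 colon cancer cells in the luminescence readout, no cutoff given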). The conditions noted are these: DLD-1 viability, CellTiter-Glo luminescence; at 20 µM (top of the series).
The subject of assay [9] is Aerobactin synthetase IucA (Klebsiella pneumoniae). The assay is described as follows: IucA aerobactin synthetase inhibitors, biochemical, Tocris library, absorbance (AID 1345561; call rule not given here;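 also: 100% = enzyme without compound and 0% = no enzyme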). The note with it: purified IucA enzyme assay, absorbance (OD) read-out; stronger effect = lower value;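 tested at 8 µM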.
Assay [10] is described as follows: sensitizers of A549 cells to miR-34 induction, primary screen, imaging, A549 dox-inducible miR-34, nuclei and caspase counts (AID 1347080;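 active = compounds whose cell count with miR-34 switched on is under 0.7 times the count with it off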). The note with it: A549 miR-34 inducible, Hoechst nuclei count, 48 h.
A short description of assay [11]: viability rescue of complex I mutant cybrids, primary screen, cell-based, galactose medium, ATP luminescence (AID 1645843).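 Also: positive z means more ATP and so rescue of galactose-driven cybrid death.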 The note with it: complex I mutant cybrid cells, 72 h, stronger effect = higher value.
The nature of assay [12]: survival rescue of mitochondrial mutant cells in low glucose, primary screen, MELAS cybrids, Rieske KO mouse fibroblasts, CellTiter-Glo (AID 1508586;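 active = mean z-score across replicates of 1.96 or higher in either the MELAS or the Rieske mutant cell line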;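 also: z relative to plate mean and SD of compound and empty wells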).
Where [13] appears, read: stronger effect = lower value, cell number ratio, induced over uninduced.
Setting [14] is: measured here: relative caspase fold change +Dox/-Dox.
[15] abbreviates: measured here: total cells with miR-34 induction, stronger effect = lower value.
Where [16] appears, read: measured here: total cells without miR-34 induction.

Several values for one entry are separate records, joined by “and”; a condition that tells them apart may be missing. Equal entries are not always repeated. Activity calls are given as the source filed them.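 The calls were made as follows, unless noted: active = z-score of at least 1.8 in each of two replicates, scored against plate mean and spread of sample wells; inactive = the rest.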

One may read the remaining activity as the signal under treatment as a percentage of the control signal. `c1cc(CN2CCCCC2)cc(OCCCNc2nc3ccccc3s2)c1`: the nuclear beta-catenin stimulation in [1] (at 10 µM) is 3.6% (inactive); in [1] (stimulation, at 2 µM), 0.7%. The insulin secretion stimulation in assay [2] is 32.8% (active). Moreover, the viability decrease in assay [3] was 29.5% (inactive). In addition, the tube area decrease in assay [4] was 22.6% (inactive). Besides, the GLP1 secretion stimulation in assay [5] was 0.5% (inactive). Also, the inhibition of viability in [6] is 53.3% (active). In addition, the viability decrease (inhibition) in assay [7] was -462% (inactive); in assay [8], 58.6% (active). Further, the remaining activity in assay [9] was 120% (inactive). For the same compound, the fold change in [10] (setting [13]) was 1.11 (inactive) and 0.901 (inactive); in assay [10] (setting [14]), 0.913 and 0.9. Besides, the cell count in assay [10] (setting [15]) is 7430 and 7110; in [10] (setting [16]) it was 6660 and 7890. In [11], the z-score is -1.34 (inactive) and -0.8 (inactive).
Take `C[C@H]1O[C@H](O[C@H]2[C@H](O)[C@@H](O)[C@@H](O[C@H]3[C@H](O)[C@@H](O)[C@H](O)O[C@@H]3CO)O[C@@H]2CO)[C@H](O)[C@@H](O)[C@@H]1N[C@H]1C=C(CO)[C@@H](O)[C@H](O)[C@H]1O`: the nuclear beta-catenin stimulation in assay [1] (at 10 µM) is -0.6% (inactive); in assay [1] (stimulation, at 2 µM) it was -1.1%. The insulin secretion stimulation in [2] is 0.7% (inactive). Moreover, the viability decrease in assay [3] was -5.3% (inactive). In addition, the tube area decrease in assay [4] is -8.2% (inactive). In [5], the GLP1 secretion stimulation is -2.2% (inactive). Moreover, the inhibition of viability in assay [6] was 18.9% (inactive). For the same compound, the results for the viability decrease (inhibition) in assay [7] and in assay [8] were -0.4% (inactive) and -0.5% (inactive), respectively. Further, the remaining activity in [9] is 108% (inactive). The results for the fold change in assay [10] (setting [13]) and in [10] (setting [14]) were 0.838 (inactive) and 1.97, respectively. Moreover, the values for the cell count in [10] (setting [15]) and in assay [10] (setting [16]) were 7710 and 9210, respectively. The z-score was -0.1 (inactive) in [12] (MELAS cybrid survival, CellTiter-Glo 48 h, stronger effect = higher value); -0.573 in [12] (Rieske KO mouse fibroblast survival, CellTiter-Glo 72 h); 0.18 (inactive) in assay [11].
As for `CCOC(=O)[C@H](CCc1ccccc1)N[C@@H](C)C(=O)N1Cc2cc(OC)c(OC)cc2C[C@H]1C(=O)O`, the nuclear beta-catenin stimulation was -0.5% (inactive) in [1] (at 10 µM) and 1.6% in [1] (stimulation, at 2 µM). In addition, the insulin secretion stimulation in assay [2] was 0.3% (inactive). Besides, in assay [3], the viability decrease was -1.4% (inactive). Moreover, in assay [4], the tube area decrease is 78.4% (active). In assay [5], the GLP1 secretion stimulation was 0.3% (inactive). Further, the inhibition of viability in assay [6] is 6.7% (inactive). Moreover, the viability decrease (inhibition) is -2.3% (inactive) in assay [7] and 3.7% (inactive) in [8]. Further, the remaining activity in assay [9] was 110% (inactive). Further, the fold change in assay [10] (setting [13]) was 0.937 (inactive); in assay [10] (setting [14]) it was 1.79. Further, the cell count in assay [10] (setting [15]) was found to be 7700; in [10] (setting [16]), 8220. The z-score in assay [11] was -0.04 (inactive).
Take `CN1CCC[C@@H]1Cc1c[nH]c2ccc(CCS(=O)(=O)c3ccccc3)cc12`: the nuclear beta-catenin stimulation was 1.8% (inactive) in assay [1] (at 10 µM) and 1% in [1] (stimulation, at 2 µM). Besides, the insulin secretion stimulation in assay [2] is 3.3% (inactive). Moreover, the viability decrease in [3] is 30.6% (inactive). Moreover, the tube area decrease in [4] is 0.6% (inactive). Moreover, the GLP1 secretion stimulation in assay [5] is 5.3% (inactive). Further, the inhibition of viability in assay [6] is 36.8% (inactive). In addition, the viability decrease (inhibition) in assay [7] was 19.5% (inactive); in assay [8] it was -0.8% (inactive). The remaining activity in assay [9] was 117% (inactive). Moreover, the fold change was 0.993 (inactive) and 0.947 (inactive) in assay [10] (setting [13]); 1.11 and 0.557 in [10] (setting [14]). Besides, the cell count in assay [10] (setting [15]) is 9730 and 9170; in assay [10] (setting [16]), 9790 and 9680. Besides, in assay [11], the z-score was -0.6 (inactive) and -0.525 (inactive).
In the case of `CC[N+](CC)(CC)CCOc1ccc(/C=C/c2ccccc2)cc1`, the nuclear beta-catenin stimulation is 0.4% (inactive) in assay [1] (at 10 µM) and -0.8% in assay [1] (stimulation, at 2 µM). Also, the insulin secretion stimulation in assay [2] is 1.3% (inactive). Besides, the viability decrease in assay [3] is -35.4% (inactive). The tube area decrease in assay [4] is 82.5% (active). Also, the GLP1 secretion stimulation in assay [5] was -1.8% (inactive). Further, the inhibition of viability in assay [6] is 46.8% (inactive). Also, the values for the viability decrease (inhibition) in assay [7] and in assay [8] were -6% (inactive) and 56.2% (active), respectively. In addition, the remaining activity in assay [9] is 112% (inactive). In addition, the fold change is 1.12 (inactive) and 0.929 (inactive) in assay [10] (setting [13]); 0.542 and 0.715 in assay [10] (setting [14]). In addition, the cell count in [10] (setting [15]) is 2640 and 2410; in assay [10] (setting [16]), 2350 and 2590. Also, the z-score in [11] is -1.29 (inactive) and -0.77 (inactive).
